Source: the supplement of paper PMC8728848
The entries come from a sample that favours the strongest signals as a whole.

Columns and labels:
Assay in all cases: glycan array binding signal (z-score within array); higher = stronger binding
Details in all cases: glycan notation: IUPAC condensed, linker removed
[1] = target: Fuc(a1-2)Gal(b1-3)GalNAc(b1-4)[Neu5Ac(a2-3)]Gal(b1-4)Glc
How it was run: (§1)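 Glycan array data came from 3228 arrays in the Consortium for Functional Glycomics database, and only arrays with an available protein sequence were kept. Glycan names were put into IUPAC-condensed notation, and columns mapping to the same glycan were averaged. The binding signal is a within-array Z-score, averaged across arrays of one protein sequence run at different concentrations or buffers and across linkers. A negative Z-score can be read as non-binding.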

[2] = target: Fuc(a1-2)Gal(b1-3)[Fuc(a1-4)]GlcNAc(b1-2)Man(a1-3)[Fuc(a1-2)Gal(b1-3)[Fuc(a1-4)]GlcNAc(b1-2)Man(a1-6)]Man(b1-4)GlcNAc(b1-4)GlcNAc
How it was run: as §1

[3] = target: Fuc(a1-2)Gal(b1-4)[Fuc(a1-3)]GlcNAc(b1-2)[Fuc(a1-2)Gal(b1-4)[Fuc(a1-3)]GlcNAc(b1-4)]Man(a1-3)[Fuc(a1-2)Gal(b1-4)[Fuc(a1-3)]GlcNAc(b1-2)Man(a1-6)]Man(b1-4)GlcNAc(b1-4)GlcNAc
How it was run: as §1

[4] = target: Fuc(a1-2)Gal(b1-4)[Fuc(a1-3)]GlcNAc(b1-3)GalNAc
How it was run: as §1

[5] = target: Fuc(a1-2)[Gal(a1-3)]Gal(b1-3)GlcNAc(b1-3)GalNAc
How it was run: as §1

[6] = target: Fuc(a1-2)[Gal(a1-3)]Gal(b1-4)[Fuc(a1-3)]GlcNAc(b1-3)GalNAc
How it was run: as §1

[7] = target: Fuc(a1-2)[GalNAc(a1-3)]Gal(b1-3)GalNAc(a1-3)[Fuc(a1-2)]Gal(b1-4)GlcNAc
How it was run: as §1

[8] = target: Fuc(a1-2)[GalNAc(a1-3)]Gal(b1-3)GlcNAc(b1-3)GalNAc
How it was run: as §1

[9] = target: Fuc(a1-2)[GalNAc(a1-3)]Gal(b1-4)GlcNAc(b1-3)GalNAc
How it was run: as §1

[10] = target: Fuc(a1-2)[GalNAc(a1-3)]Gal(b1-4)[Fuc(a1-3)]GlcNAc(b1-3)GalNAc
How it was run: as §1

[11] = target: Fuc(a1-3)[Gal(b1-4)]GlcNAc(b1-2)Man(a1-6)[Gal(b1-4)GlcNAc(b1-2)Man(a1-3)]Man(b1-4)GlcNAc(b1-4)GlcNAc
How it was run: as §1

[12] = target: Fuc(a1-3)[Gal3S(b1-4)]GlcNAc6S
How it was run: as §1

[13] = target: Fuc(a1-3)[GalNAc(b1-4)]GlcNAc
How it was run: as §1

[14] = target: Gal(a1-3)Gal(b1-3)GlcNAc(b1-2)Man(a1-3)[Gal(a1-3)Gal(b1-3)GlcNAc(b1-2)Man(a1-6)]Man(b1-4)GlcNAc(b1-4)GlcNAc
How it was run: as §1

Gal(b1-2)Gal = target: Gal(b1-2)Gal
How it was run: as §1

[15] = target: Gal(b1-3)GlcNAc(b1-3)Gal(b1-3)GlcNAc
How it was run: as §1

[16] = target: Gal(b1-3)GlcNAc(b1-6)Gal(b1-4)GlcNAc
How it was run: as §1

[17] = target: Gal(b1-4)GlcNAc(b1-3)[GlcNAc(b1-6)]Gal(b1-4)GlcNAc
How it was run: as §1

Gal(b1-6)Gal = target: Gal(b1-6)Gal
How it was run: as §1

Gal3S(b1-4)Glc6S = target: Gal3S(b1-4)Glc6S
How it was run: as §1

Gal3S(b1-4)GlcNAc6S = target: Gal3S(b1-4)GlcNAc6S
How it was run: as §1

[18] = target: GalNAc(a1-3)GalNAc(a1-3)Gal(a1-4)Gal(b1-4)GlcNAc
How it was run: as §1

GalNAc(b1-3)Gal = target: GalNAc(b1-3)Gal
How it was run: as §1

[19] = target: GalNAc(b1-3)Gal(a1-4)Gal(b1-4)GlcNAc(b1-3)Gal(b1-4)Glc
How it was run: as §1

[20] = target: GalNAc(b1-3)Gal(a1-6)Gal(b1-4)Glc
How it was run: as §1

GlcA(b1-3)GlcNAc = target: GlcA(b1-3)GlcNAc
How it was run: as §1

[21] = target: GlcNAc(a1-3)Gal(b1-4)GlcNAc
How it was run: as §1

[22] = target: GlcNAc(b1-3)Gal(b1-4)GlcNAc(b1-3)Gal(b1-4)GlcNAc
How it was run: as §1

[23] = target: GlcNAc(b1-4)[GlcNAc(b1-6)]GalNAc
How it was run: as §1

Man(a1-2)Man(a1-3)Man = target: Man(a1-2)Man(a1-3)Man
How it was run: as §1

Neu5Ac(a2-3)Gal = target: Neu5Ac(a2-3)Gal
How it was run: as §1

[24] = target: Neu5Ac(a2-3)Gal(b1-3)GalNAc(b1-4)[Neu5Ac(a2-3)]Gal(b1-4)Glc
How it was run: as §1

[25] = target: Neu5Ac(a2-3)Gal(b1-3)GlcNAc
How it was run: as §1

[26] = target: Neu5Ac(a2-3)Gal(b1-3)GlcNAc(b1-3)Gal(b1-3)GlcNAc
How it was run: as §1

Neu5Ac(a2-3)Gal(b1-4)Glc = target: Neu5Ac(a2-3)Gal(b1-4)Glc
How it was run: as §1

[27] = target: Neu5Ac(a2-3)Gal(b1-4)GlcNAc(b1-3)Gal(b1-4)GlcNAc
How it was run: as §1

[28] = target: Neu5Ac(a2-3)Gal(b1-4)GlcNAc(b1-3)Gal(b1-4)GlcNAc(b1-3)Gal(b1-4)GlcNAc
How it was run: as §1

[29] = target: Neu5Ac(a2-3)Gal(b1-4)GlcNAc(b1-3)Gal(b1-4)[Fuc(a1-3)]GlcNAc
How it was run: as §1

[30] = target: Neu5Ac(a2-3)Gal(b1-4)[Fuc(a1-3)]GlcNAc6S
How it was run: as §1

[31] = target: Neu5Ac(a2-6)Gal(b1-4)GlcNAc(b1-2)Man(a1-3)[Man(a1-6)]Man(b1-4)GlcNAc(b1-4)GlcNAc
How it was run: as §1

[32] = target: Neu5Gc(a2-3)Gal(b1-4)[Fuc(a1-3)]GlcNAc
How it was run: as §1

B1: PILRa (Homo sapiens), Q9UKJ1 (protein)
chain: MGRPLLLPLLPLLLPPAFLQPSGSTGSGPSYLYGVTQPKHLSASMGGSVEIPFSFYYPWELATAPDVRISWRRGHFHRQSFYSTRPPSIHKDYVNRLFLNWTEGQKSGFLRISNLQKQDQSVYFCRVELDTRSSGRQQWQSIEGTKLSITQAVTTTTQRPSSMTTTWRLSSTTTTTGLRVTQGKRRSDSWHISLETAVGVAVAVTVLGIMILGLICLLRWRRRKGQQRTKATTPAREPFQNTEEPYENIRNEGQNTDPKLNPKDDGIVYASLALSSSTSPRAPPSHRPLKSPQNETLYSVLKA
B1 was tested. Which “glycan array binding signal (z-score)” value [1] did it give?
The value was -0.102.

And the “glycan array binding signal (z-score)” value [2]?
Its value is 4.38.

What about the “glycan array binding signal (z-score)” value [3] of the same binder?
The value was 4.02.

What about the “glycan array binding signal (z-score)” value [4] of the same binder?
Its value is 5.45.

And the “glycan array binding signal (z-score)” value [5]?
The value was 0.023.

And the “glycan array binding signal (z-score)” value [6]?
The value was 3.41.

And the “glycan array binding signal (z-score)” value [7]?
Its value is -0.142.

And the “glycan array binding signal (z-score)” value [8]?
Its value is 4.4.

And the “glycan array binding signal (z-score)” value [9]?
Its value is -0.194.

And the “glycan array binding signal (z-score)” value [10]?
The value was 9.37.

And the “glycan array binding signal (z-score)” value [11]?
Its value is -0.546.

What about the “glycan array binding signal (z-score)” value [12] of the same binder?
The value was -0.051.

What about the “glycan array binding signal (z-score)” value [13] of the same binder?
Its value is -0.102.

And the “glycan array binding signal (z-score)” value [14]?
The value was 4.98.

And the “glycan array binding signal (z-score)” value (Gal(b1-2)Gal)?
Its value is 0.001.

What about the “glycan array binding signal (z-score)” value [15] of the same binder?
Its value is 0.263.

What about the “glycan array binding signal (z-score)” value [16] of the same binder?
Its value is -0.136.

And the “glycan array binding signal (z-score)” value [17]?
Its value is -0.338.

And the “glycan array binding signal (z-score)” value (Gal(b1-6)Gal)?
Its value is -0.177.

What about the “glycan array binding signal (z-score)” value (Gal3S(b1-4)Glc6S) of the same binder?
Its value is 0.618.

And the “glycan array binding signal (z-score)” value (Gal3S(b1-4)GlcNAc6S)?
The value was -0.01.

And the “glycan array binding signal (z-score)” value [18]?
The value was -0.27.

And the “glycan array binding signal (z-score)” value (GalNAc(b1-3)Gal)?
Its value is 0.508.

What about the “glycan array binding signal (z-score)” value [19] of the same binder?
The value was -0.169.

What about the “glycan array binding signal (z-score)” value [20] of the same binder?
The value was -0.215.

And the “glycan array binding signal (z-score)” value (GlcA(b1-3)GlcNAc)?
The value was 6.02.

And the “glycan array binding signal (z-score)” value [21]?
Its value is 0.089.

And the “glycan array binding signal (z-score)” value [22]?
Its value is -0.259.

What about the “glycan array binding signal (z-score)” value [23] of the same binder?
Its value is -0.213.

What about the “glycan array binding signal (z-score)” value (Man(a1-2)Man(a1-3)Man) of the same binder?
Its value is -0.144.

And the “glycan array binding signal (z-score)” value (Neu5Ac(a2-3)Gal)?
Its value is -0.314.

And the “glycan array binding signal (z-score)” value [24]?
Its value is -0.281.

And the “glycan array binding signal (z-score)” value [25]?
The value was 0.854.

And the “glycan array binding signal (z-score)” value [26]?
Its value is -0.15.

And the “glycan array binding signal (z-score)” value (Neu5Ac(a2-3)Gal(b1-4)Glc)?
The value was -0.248.

What about the “glycan array binding signal (z-score)” value [27] of the same binder?
Its value is 1.17.

What about the “glycan array binding signal (z-score)” value [28] of the same binder?
Its value is -0.327.

What about the “glycan array binding signal (z-score)” value [29] of the same binder?
The value was -0.125.

And the “glycan array binding signal (z-score)” value [30]?
The value was -0.092.

What about the “glycan array binding signal (z-score)” value [31] of the same binder?
Its value is -0.177.

And the “glycan array binding signal (z-score)” value [32]?
The value was -0.343.
